Screens as filed in PubChem BioAssay.
The list is not random: actives were taken first. Their share in the collection is about 3.6%.
VDR inhibitor = blocks the human vitamin D receptor. P11473. VDR-SRC2-3 peptide fluorescence polarization, 2 h. Potency, µM, usual class: inhibitors. hit rate 0.93% among 400,000. AID 504847
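Reagent solutions, kept cold and dark, are dispensed first; compounds are then pinned in at 23 nl, plates briefly spun, and incubated 2 h at ambient temperature. Inhibition of VDR–SRC2-3 peptide binding is read by fluorescence polarization.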
PLK1 PBD block = inhibitors of human PLK1 polo-box domain binding; P53350; Plk1 PBD binding of FITC phosphopeptide, fluorescence polarization; Potency, µM, actives largely listed as inhibitors; hit rate 2.8% among 360,000; AID 720504; note: series mostly up to about 57 µM; nearly all actives have a fitted effect of over 65% in size
GCN5L2 inh = blocks human GCN5L2 histone acetyltransferase | Q92830 | Potency, µM (highest dose often 58.9 µM), hits mostly inhibitors | GCN5L2 HAT assay, ThioGlo1 CoA-SH fluorescence | hit rate 0.21% among 390,000
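Compounds, pin-transferred from DMSO stocks, meet 20nM GCN5L2 for 15 min before the reaction begins with H3(1-25) peptide (75uM) and acetyl-CoA (70uM). Thiol-reactive ThioGlo1 reports CoA release over 20 min at room temperature.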
Rango-impB inh = Rango-importin beta binding inhibition; AID 540263; Q14974; Potency, µM (titrated, usually from 92.2 µM); hit rate 0.031% among 340,000; Rango CFP/YFP FRET sensor + importin beta, 45 min; calls by dose curve; note: nearly all actives have a fitted effect of over 15% in size
Target sequence (Q14974 whole entry, looked up): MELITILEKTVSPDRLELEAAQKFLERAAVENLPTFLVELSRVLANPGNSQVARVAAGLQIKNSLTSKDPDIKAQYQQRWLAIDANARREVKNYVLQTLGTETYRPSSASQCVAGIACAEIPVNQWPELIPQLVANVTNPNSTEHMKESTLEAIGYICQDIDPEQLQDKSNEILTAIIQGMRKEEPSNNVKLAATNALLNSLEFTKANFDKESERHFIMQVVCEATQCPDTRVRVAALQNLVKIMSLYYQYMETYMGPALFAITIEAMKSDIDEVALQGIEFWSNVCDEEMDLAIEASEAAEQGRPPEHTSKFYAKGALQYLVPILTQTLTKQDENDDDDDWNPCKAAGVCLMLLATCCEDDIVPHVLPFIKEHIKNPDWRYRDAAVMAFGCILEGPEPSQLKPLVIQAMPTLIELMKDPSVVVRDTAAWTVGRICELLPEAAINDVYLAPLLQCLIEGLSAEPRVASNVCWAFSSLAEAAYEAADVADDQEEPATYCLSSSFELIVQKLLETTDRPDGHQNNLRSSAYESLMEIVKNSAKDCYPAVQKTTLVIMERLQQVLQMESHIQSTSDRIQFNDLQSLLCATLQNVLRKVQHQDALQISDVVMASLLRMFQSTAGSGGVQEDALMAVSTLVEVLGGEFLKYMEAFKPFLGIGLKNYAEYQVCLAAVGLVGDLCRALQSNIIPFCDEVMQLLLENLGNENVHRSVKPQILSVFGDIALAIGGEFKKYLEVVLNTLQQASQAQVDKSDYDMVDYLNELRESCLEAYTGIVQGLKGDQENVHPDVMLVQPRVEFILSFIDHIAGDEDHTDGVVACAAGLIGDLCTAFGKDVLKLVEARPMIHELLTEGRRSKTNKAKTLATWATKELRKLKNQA
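FRET biosensor (snurportin 1 IBB flanked by EYFP and cerulean), 50 nM, with compound 5 min, then 0.125 microM importin beta in PBS, 1 mM DTT, 0.02% Tween-20, 0.1% BSA. CFP/YFP ratio read after 45 min at room temperature; pre-read flags interference.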
PI5P4K alpha inh = PI5P4K alpha (human) kinase inhibition; PI5P4Kalpha enzyme, ADP-Glo luminescence, 60 min; active compounds read low; max response, %; hit rate 1.2% among 330,000; AID 652105; active = max response of -50% or lower; inconclusive = between -30% and -50%; inactive = -30% or higher; note: value at the top dose of about 77 µM
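Reactions run in 0.038 M HEPES pH 7.4, 0.28 mM EGTA, 0.1% CHAPS and 5% DMSO, with PI5P4Kalpha, substrate, compound and 5 microM ATP final, one hour at room temperature. Readout is ADP-Glo luminescence.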
Rango release inh = prevents RanGTP from dissociating the Rango-importin beta complex | O95149+P62826 | Biochemical FRET Rango-importin beta, RanGTP-induced dissociation | Potency, µM (highest dose often 46.1 µM) | hit rate 0.071% among 340,000 | AID 540253; calls by dose curve; note: nearly all actives have a fitted effect of over 45% in size
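Rango/importin beta premix (0.1/0.25 uM final), PBS + 1 mM DTT + 0.02% Tween-20 + 0.1% BSA; cpd 5 min RT; FRET pre-read; + RanGTP-RCC1 (0.6 uM Ran, 2 mM GTP, 0.2 uM RCC1); 45 min RT; FRET post-read, ex 430, em 486/530 nm.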
VDR confirm = confirmation of human vitamin D receptor inhibitors; shares compounds with VDR inhibitor; VDR-coactivator inhibition assay, qHTS confirmation; Potency, µM, most hits filed as inhibitors; hit rate 89% among 840
VDR FP = confirmation of human VDR-coactivator binding inhibitors, fluorescein label | shares compounds with VDR inhibitor | VDR-coactivator binding, fluorescein fluorescence polarization | Potency, µM (titrated, usually from 57.1 µM), most hits filed as inhibitors | hit rate 48% among 840 | AID 602200
VDR bla = confirmation of human vitamin D receptor inhibitors in reporter cells. VDR beta-lactamase reporter cells, FRET ratio; cells co-treated with VDR agonist LG190178. shares compounds with VDR inhibitor. hit rate 23% among 840. Potency, µM (top dose mostly 46.1 µM), actives largely listed as inhibitors
VDR viability = cytotoxic in counter-screen for VDR inhibitors. shares compounds with VDR inhibitor. cytotoxicity counter-screen, cell viability, qHTS. Potency, µM (doses to about 48.3 µM), actives largely listed as cytotoxic. hit rate 18% among 840. AID 602204; note: nearly all actives have a fitted effect of over 75% in size
Numbers stand for hits. Unless noted, calls come from the whole dose curve; as a rule, active = well fitted curve in the direction sought with a large enough effect; inconclusive = small, poorly fitted or top-dose-only effect, or another doubt; inactive = no such curve, though single readings can be large; an effect the other way counts as inactive or inconclusive.

Results for O=C(COc1ccc(Cl)cc1)Nc1sc2c(c1C(=O)Nc1cccc(Cl)c1)CCCC2 ?
VDR inhibitor: inconclusive; GCN5L2 inh: inconclusive; VDR confirm: 7.94; VDR FP: 7.94µM; VDR bla: inactive; VDR viability: inactive

Results for C=CCn1c(C)csc1=Nc1ccc(C(C)=O)cc1 ?
VDR inhibitor: inactive; PLK1 PBD block: inactive; GCN5L2 inh: inactive; Rango-impB inh: inconclusive; PI5P4K alpha inh: inactive; Rango release inh: inconclusive

Results for Nc1ncnc2c1ncn2[C@@H]1O[C@H](CNCc2ccc(-c3cc(C(F)(F)F)ccc3Cl)o2)[C@@H](O)[C@H]1O ?
VDR inhibitor: 28.2µM; PLK1 PBD block: inactive; GCN5L2 inh: inactive; Rango-impB inh: inactive; PI5P4K alpha inh: inactive; Rango release inh: inactive; VDR confirm: inconclusive; VDR FP: inconclusive; VDR bla: inactive; VDR viability: inactive

What do the screens show for `COC(=O)CSC1=NS(=O)(=O)c2ccccc21`?
VDR inhibitor: 32µM; PLK1 PBD block: 3µM; GCN5L2 inh: inactive; Rango-impB inh: inactive; PI5P4K alpha inh: inactive; Rango release inh: inactive; VDR confirm: 8.4; VDR FP: inconclusive; VDR bla: inactive; VDR viability: inactive

Results for Oc1ccc(N=C/C=C/c2cccc(Br)c2)cc1-c1nc2ccccc2s1 ?
VDR inhibitor: inconclusive; PLK1 PBD block: inconclusive; GCN5L2 inh: inactive; Rango-impB inh: inconclusive; PI5P4K alpha inh: -58.6; Rango release inh: inconclusive; VDR confirm: 8.91; VDR FP: 22.4µM; VDR bla: 18.4µM; VDR viability: inconclusive

How did Cn1c(/C(C#N)=C/c2ccc(C(F)(F)F)cc2)nc2ccccc21 do in these assays?
VDR inhibitor: 28µM; GCN5L2 inh: inactive; VDR confirm: 14; VDR FP: 8.9µM; VDR bla: 18µM; VDR viability: inconclusive

What do the screens show for `CO[C@@H](CCO)C[C@H]1O[C@H](C(=O)OC(C)C)CC[C@@H]1C`?
VDR inhibitor: inactive

Results for CCOC(=O)CS(=O)(=O)c1nc(-c2ccccc2)cc(C(F)(F)F)n1 ?
VDR inhibitor: 20µM; PLK1 PBD block: 10.6µM; GCN5L2 inh: inactive; Rango-impB inh: inactive; PI5P4K alpha inh: inactive; Rango release inh: inactive; VDR confirm: 7.52; VDR FP: inconclusive; VDR bla: inconclusive; VDR viability: inconclusive

How did O=C(Nc1nc2ccc(S(=O)(=O)N3CCCC3)cc2s1)c1ccc(F)cc1 do in these assays?
VDR inhibitor: inactive; GCN5L2 inh: inactive

What do the screens show for `Cc1cc(C)c(S(=O)(=O)/N=C2/C=C(SCC(=O)O)C(=O)c3ccccc32)cc1C`?
VDR inhibitor: 7.9µM; PLK1 PBD block: 0.84µM; GCN5L2 inh: inactive; Rango-impB inh: inactive; PI5P4K alpha inh: inconclusive; Rango release inh: inactive; VDR confirm: 4.2; VDR FP: inconclusive; VDR bla: inactive; VDR viability: inconclusive

How did COC(=O)c1cc(=O)n(Cc2ccco2)c(=Nc2ccc(F)c(Cl)c2)s1 do in these assays?
VDR inhibitor: inconclusive; PLK1 PBD block: inactive; GCN5L2 inh: inactive; Rango-impB inh: inactive; PI5P4K alpha inh: inactive; Rango release inh: inactive; VDR confirm: 14; VDR FP: 13µM; VDR bla: inconclusive; VDR viability: inactive

What do the screens show for `CCc1oc2ccccc2c1C(=O)CCN1CCCCC1`?
VDR inhibitor: inconclusive; PLK1 PBD block: 12µM; GCN5L2 inh: inactive; Rango-impB inh: inactive; Rango release inh: inactive; VDR confirm: 7.1; VDR FP: 4µM; VDR bla: inactive; VDR viability: inactive

Results for C=CCc1cccc(C=NNC(=O)CN2CCN(Cc3ccccc3)CC2)c1O ?
VDR inhibitor: inactive; GCN5L2 inh: inactive

How did COc1ccc(N2CCN(CCCNC(=O)c3nnc(Cc4ccc(F)cc4)o3)CC2)cc1 do in these assays?
VDR inhibitor: inactive; GCN5L2 inh: inactive

How did O=C(O)CSc1cc(NS(=O)(=O)c2ccc(Cl)cc2)c2ccccc2c1O do in these assays?
VDR inhibitor: 3.55µM; PLK1 PBD block: 1.34µM; GCN5L2 inh: inactive; Rango-impB inh: inactive; PI5P4K alpha inh: -54.5; Rango release inh: inactive; VDR confirm: 29.9; VDR FP: inconclusive; VDR bla: inconclusive; VDR viability: inconclusive

Results for COc1ccc(Cl)cc1NC(=O)c1c(NCc2sccc2C)sc2c1CCCC2 ?
VDR inhibitor: 17.8µM; GCN5L2 inh: inconclusive; VDR confirm: 3.55; VDR FP: 3.16µM; VDR bla: inactive; VDR viability: inactive

What do the screens show for `COc1ccc(/C=C/C(=O)c2ccc([N+](=O)[O-])o2)cc1OC`?
VDR inhibitor: 18µM; PLK1 PBD block: inconclusive; GCN5L2 inh: inactive; Rango-impB inh: inconclusive; PI5P4K alpha inh: inactive; Rango release inh: inactive; VDR confirm: 3.5; VDR FP: 3.5µM; VDR bla: 3.3µM; VDR viability: 17µM

What do the screens show for `CC(=O)/C=C/c1ccccc1O`?
VDR inhibitor: inactive; PLK1 PBD block: inactive; GCN5L2 inh: inactive; Rango-impB inh: inactive; PI5P4K alpha inh: inactive; Rango release inh: inactive

Results for O=C(CSC1=NS(=O)(=O)c2ccccc21)Nc1ccccc1 ?
VDR inhibitor: 16µM; PLK1 PBD block: 11µM; GCN5L2 inh: inactive; Rango-impB inh: inactive; PI5P4K alpha inh: inactive; Rango release inh: inactive; VDR confirm: 11; VDR FP: inactive; VDR bla: inactive; VDR viability: inactive

What do the screens show for `CC(=O)Nc1ccc(NC(=O)CCc2c(C)nc3c(c(C)nn3-c3ccc(C)cc3)c2C)cc1`?
VDR inhibitor: inactive; GCN5L2 inh: inactive

What do the screens show for `CC1C/C(=C\c2cccnc2)C(=O)/C(=C/c2cccnc2)C1` (stereo not drawn)?
VDR inhibitor: 35µM; PLK1 PBD block: inactive; GCN5L2 inh: inactive; Rango-impB inh: inactive; PI5P4K alpha inh: inactive; Rango release inh: inactive; VDR confirm: 12; VDR FP: inconclusive; VDR bla: 2.1µM; VDR viability: inconclusive

What do the screens show for `CCCCN(CC)C(=O)CSc1nc2n[nH]c(C)c2c(=N)n1-c1cccc(Cl)c1`?
VDR inhibitor: inactive; GCN5L2 inh: inactive
